# Inconclusive results are not listed. Entries that show only a call come without a potency. Activity calls are given as the source filed them. Calls follow the shape of the dose curve; as a rule, active = well fitted cell-killing curve with a large enough effect; inconclusive = small, poorly fitted or top-dose-only effect; inactive = flat fitted curve, though single readings scatter.
# Assay: qHTS of pediatric cancer cell lines to identify multiple opportunities for drug repurposing: Primary screen for Rh18 cells (AID 1347102); also: nearly all actives have a fitted effect of over 65% in size
# Conditions: Rh18 rhabdomyosarcoma viability, CellTiter-Glo luminescence, 48 h; series mostly up to 46 µM
# Text: Drug repurposing or repositioning has been offered as a strategy for drug development in oncology programs. This approach has special potential for childhood cancers and other rare or orphan diseases, where the expected return on new drug development has been a disincentive to pharmaceuticals.
# In this project we exploit the poly-pharmacology of drugs to discover new indications via phenotypic screening of a panel of 19 well-characterized cell lines derived from solid tumors seen in children and adolescents. The goal is to identify approved drugs with previously unrecognized anticancer properties that has the potential to reveal new mechanisms and biological processes involved in carcinogenesis or drug resistance. We employed a titration-based paradigm (quantitative high-throughput screening or qHTS), where all compounds were tested at multiple concentrations for their effect on cell viability. Concentration-response curves (CRCs) were derived directly from the primary screen, and both potency and efficacy values were used to identify compounds with robust bioactivity profiles. We screened the NIH Chemical Genomics Center (NCGC) Pharmaceutical Collection (NPC) and Mechanism Interrogation Plate (MIPE) small molecule collections of approved and investigational compounds against these cell lines; and measured metabolically active cells after 48 hours of compound treatment as a proxy for cell viability.
# Assay Submitter: Nathalia J. Martinez, National Center for Advancing Translational Sciences, National Institutes of Health, Rockville, MD, USA; email: natalia.martinez@nih.gov
# [1] Shen, M et al. Quantitative high-throughput phenotypic screening of pediatric cancer cell lines identifies multiple opportunities for drug repurposing. Oncotarget 2017 Dec 19;9(4):4758-4772. PMID 29435139.
# The cells were obtained from University of North Carolina (UNC), Pediatric Preclinical Testing Program (PPT), and Coriell Institute (CI).
# qHTS cell viability assay:
# Cells were assayed in growth media at a density of 500-1,000 cells/well. Five microliters of cells were dispensed into 1,536-well, white, solid-bottom, TC-treated plates (Greiner Bio One) using a multidrop dispenser and incubated at 37 degrees C, 5% CO2, under a humidified atmosphere for 5 hours. Twenty-three nanoliters of compounds and controls (neutral control DMSO or positive control bortezomib at final concentration of 2.3 µM) were subsequently transferred by Kalypsys pintool. For primary screens, the MIPE collection was tested at 11-point dilutions (final concentrations range from 0.78 nM to 46 µM) and the NPC collection at 8-point dilutions (final concentrations range from 0.59 nM to 46 µM). Compounds tested in follow-up screens were assayed at 11-point dilutions. Cells were incubated for 48 hours, followed by addition of 3 µL of CellTiter-Glo (Promega). After a 15 min incubation at room temperature, samples were analyzed for luminescence intensity using a ViewLux High-throughput CCD imager equipped with clear filters.
# Potency is read from the fitted curve at half-maximal effect.
row,Compound,Potency
1,Nc1nc(-c2ccccc2)c(Br)c(=O)[nH]1,inactive
2,O=C(NCCc1c[nH]c2ccccc12)c1cccnc1,inactive
3,CCOCCn1c(N2CCCN(C)CC2)nc2ccccc21,inactive
4,COc1cc(C)nc(-n2nc(C)cc2OC)n1,inactive
5,CCN(CC)CCNC(=O)c1cc(Br)c(N)cc1OC,inactive
6,Cc1ccc(S(=O)(=O)NC(=O)NC2CCCC2)cc1,inactive
7,O=C1OC2(c3ccccc31)c1cc(Br)c(O)c(Br)c1Oc1c2cc(Br)c(O)c1Br,inactive
8,C=C[C@@]1(C)CC(=O)[C@]2(O)[C@@]3(C)[C@@H](O)CCC(C)(C)[C@@H]3[C@H](O)[C@H](OC(C)=O)[C@@]2(C)O1,inactive
9,CC(C)(Cc1c[nH]c2ccccc12)NCC(O)COc1ccccc1C#N (stereo not given),inactive
10,Cl/C(=C\n1cncn1)c1ccc(Cl)cc1Cl,inactive
11,Nc1nc(N)c(-c2ccccc2)s1,inactive
12,CC(=O)Nc1ncc([N+](=O)[O-])s1,inactive
13,CC(=O)NC(=O)c1ccccc1O,inactive
14,CCCN(CCc1cccs1)[C@H]1CCc2c(O)cccc2C1,inactive
15,Cc1ncc(CO)c(C=O)c1O,inactive
16,CCCCCCCCCCCCCC(=O)OC(C)C,inactive
17,CCOc1cc(OCC)c(C(=O)CCC(=O)O)cc1OCC,inactive
18,C=CCN1CCc2nc(N)sc2CC1,inactive
19,NC1CCN(c2nc3c(cc2F)c(=O)c(C(=O)O)cn3-c2ccc(F)cc2F)C1 (stereo not given),inactive
20,OC[C@H]1O[C@@H](Oc2ccc(O)cc2)[C@H](O)[C@@H](O)[C@@H]1O,inactive

row,Compound,Potency
1,C=C[C@H]1CN2CC[C@H]1C[C@@H]2[C@@H](O)c1ccnc2ccc(OC)cc12,inactive
2,CCCCCCCCOc1ccc(C(=O)c2ccccc2)c(O)c1,inactive
3,CC1=C(C(=O)O)N2C(=O)[C@@H](NC(=O)[C@H](N)c3ccccc3)[C@H]2SC1,inactive
4,O=C(O)C1(C(=O)O)CCC1.[NH2-].[NH2-].[Pt+2],inactive
5,CC(=O)Nc1ccc(OC(=O)c2ccccc2OC(C)=O)cc1,inactive
6,CCCCNC(=O)NS(=O)(=O)c1ccc(N)cc1,inactive
7,C/C=C/C=N/NC(=O)c1ccncc1,inactive
8,O=C(O)c1ccc(S(=O)(=O)N(Cl)Cl)cc1,inactive
9,CCCCCCCCCCCCCCC[C@H](O)[C@@H](N)CO,inactive
10,O=S(=O)(O)c1ccc(O)cc1,inactive
11,C#C[C@]1(OC(C)=O)CC[C@H]2[C@@H]3CCC4=C/C(=N/O)CC[C@@H]4[C@H]3CC[C@@]21CC,inactive
12,O=C1C(=O)c2ccccc2C(O)=C1C1CCC(c2ccc(Cl)cc2)CC1 (stereo not given),inactive
13,CCCCCCCCCCCCCC[N+](C)(C)Cc1ccccc1,5.96 µM (active)
14,CN(CCCN1c2ccccc2CCc2ccccc21)CC(=O)c1ccc(Cl)cc1,inactive
15,O=C(Nc1ccc([N+](=O)[O-])cc1)Nc1ccc([N+](=O)[O-])cc1,inactive
16,NC(=S)N/N=C/c1cccnc1,inactive
17,CN1CCC(OC(c2ccccc2)c2ccccc2)CC1,inactive
18,N[C@H](C(=O)O)[C@@H](O)c1ccc(O)c(O)c1,inactive
19,CCOC(=O)c1ccc(N)cc1,inactive
20,C#C[C@]1(O)CC[C@H]2[C@@H]3CCC4=CC(=O)CC[C@@H]4[C@H]3CC[C@@]21CC,inactive

# From PubChem BioAssay (NCATS)
